About 2,000 (36%) of roughly 5,500 compounds were called active. About 18% were inconclusive and are not listed. No stated cut-off is given here; in the data, active means normalized growth mostly below about 0.91 (no sharp cut-off); inconclusive means no clear call, values can overlap the other calls; inactive means mostly above about 0.92. The list shows a part of the results.
Assay: chemical genetic growth profiling, strain panel (AID 1159580);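 further: tested at 20 µM; growth read once vehicle control cultures reached saturation at 30 °C; 1 = growth at the plate median or of vehicle wells; lower values mean less growth of the strain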
Settings: growth OD

Measured: normalized growth

COc1cc(O)c2c(=O)cc(-c3ccc(OC)c(-c4c(O)cc(O)c5c(=O)cc(-c6ccc(O)cc6)oc45)c3)oc2c1
inactive: S. cerevisiae deletion strains, locus YJL168C, strain set2, hits give low values 0.992 | S. cerevisiae deletion strains, locus YJL187C, strain SWE1 (second series), hits give low values 0.891 | S. cerevisiae deletion strains, locus YJL187C, strain SWE1, hits give low values 0.997 | S. cerevisiae deletion strains, locus YJR043C, strain POL32, hits give low values 0.935 | S. cerevisiae deletion strains, locus YJR075W, strain HOC1, hits give low values 0.973 | S. cerevisiae deletion strains, locus YKL009W, strain mrt4, hits give low values 1.02 | S. cerevisiae deletion strains, locus YKL068W, hits give low values 0.98 | S. cerevisiae deletion strains, locus YKL085W, strain MDH1 (second series), hits give low values 1 | S. cerevisiae deletion strains, locus YKL085W, strain MDH1, hits give low values 1 | S. cerevisiae deletion strains, locus YKL160W, strain elf1, hits give low values 0.991 | S. cerevisiae deletion strains, locus YKR001C, strain vps1, hits give low values 0.962 | S. cerevisiae deletion strains, locus YKR026C, strain gcn3, hits give low values 1.01 | S. cerevisiae deletion strains, locus YKR091W, strain srl3, hits give low values 1.01 | S. cerevisiae deletion strains, locus YLL001W, strain dnm1, hits give low values 1.02 | S. cerevisiae deletion strains, locus YLL026W, hits give low values 1.01 | S. cerevisiae deletion strains, locus YLL041C, strain sdh2, hits give low values 1.02 | S. cerevisiae deletion strains, locus YLR027C, strain aat2, hits give low values 1.01 | S. cerevisiae deletion strains, locus YLR039C, strain RIC1, hits give low values 0.95 | S. cerevisiae deletion strains, locus YLR058C, strain SHM2, hits give low values 0.913 | S. cerevisiae deletion strains, locus YLR102C, strain apc9, hits give low values 0.99 | S. cerevisiae deletion strains, locus YLR221C, strain rsa3, hits give low values 1 | S. cerevisiae deletion strains, locus YLR258W, strain gsy2, hits give low values 1.01 | S. cerevisiae deletion strains, locus YLR262C, strain YPT6 (second series), hits give low values 1.04 | S. cerevisiae deletion strains, locus YLR262C, strain YPT6, hits give low values 1.04 | S. cerevisiae deletion strains, locus YLR268W, strain sec22, hits give low values 0.963 | S. cerevisiae deletion strains, locus YLR320W, strain mms22, hits give low values 0.996 | S. cerevisiae deletion strains, locus YLR330W, strain CHS5, hits give low values 0.975 | S. cerevisiae deletion strains, locus YLR342W, strain FKS1 (second series), hits give low values 0.981 | S. cerevisiae deletion strains, locus YLR342W, strain FKS1, hits give low values 0.996 | S. cerevisiae deletion strains, locus YLR357W, strain rsc2, hits give low values 0.985 | S. cerevisiae deletion strains, locus YLR370C, strain arc18, hits give low values 1.01 | S. cerevisiae deletion strains, locus YLR371W, strain rom2, hits give low values 0.996 | S. cerevisiae deletion strains, locus YLR384C, strain iki3, hits give low values 1.04 | S. cerevisiae deletion strains, locus YLR418C, strain cdc73, hits give low values 0.975 | S. cerevisiae deletion strains, locus YML016C, strain PPZ1, hits give low values 0.957 | S. cerevisiae deletion strains, locus YML032C, strain rad52, hits give low values 0.998 | S. cerevisiae deletion strains, locus YML120C, strain ndi1, hits give low values 1.03 | S. cerevisiae deletion strains, locus YML124C, strain tub3, hits give low values 1 | S. cerevisiae deletion strains, locus YMR058W, strain fet3, hits give low values 0.969 | S. cerevisiae deletion strains, locus YMR078C, strain ctf18, hits give low values 0.997 | S. cerevisiae deletion strains, locus YMR125W, strain sto1, hits give low values 1.01 | S. cerevisiae deletion strains, locus YMR129W, hits give low values 1.02 | S. cerevisiae deletion strains, locus YMR205C, strain PFK2, hits give low values 1.01 | S. cerevisiae deletion strains, locus YMR223W, strain ubp8, hits give low values 0.971 | S. cerevisiae deletion strains, locus YMR231W, strain pep5, hits give low values 1.01 | S. cerevisiae deletion strains, locus YMR307W, strain GAS1, hits give low values 1.17 | S. cerevisiae deletion strains, locus YNL067W, strain RPL9B, hits give low values 0.951 | S. cerevisiae deletion strains, locus YNL071W, strain lat1, hits give low values 1.02 | S. cerevisiae deletion strains, locus YNL153C, strain GIM3, hits give low values 0.912 | S. cerevisiae deletion strains, locus YNL209W, strain ssb2, hits give low values 0.994 | S. cerevisiae deletion strains, locus YNL233W, strain BNI4, hits give low values 0.973 | S. cerevisiae deletion strains, locus YNL248C, strain rpa49, hits give low values 1.02 | S. cerevisiae deletion strains, locus YNL250W, strain rad50, hits give low values 0.97 | S. cerevisiae deletion strains, locus YNL271C, strain bni1, hits give low values 0.986 | S. cerevisiae deletion strains, locus YNL298W, strain CLA4, hits give low values 0.975 | S. cerevisiae deletion strains, locus YNL307C, strain MCK1, hits give low values 0.965 | S. cerevisiae deletion strains, locus YNL322C, strain KRE1 (second series), hits give low values 1.03 | S. cerevisiae deletion strains, locus YNR049C, strain mso1, hits give low values 1.02 | S. cerevisiae deletion strains, locus YNR052C, strain pop2, hits give low values 0.993 | S. cerevisiae deletion strains, locus YOL012C, strain htz1 0.606 | S. cerevisiae deletion strains, locus YOL147C, strain pex11, hits give low values 0.99 | S. cerevisiae deletion strains, locus YOR001W, strain rrp6, hits give low values 0.987 | S. cerevisiae deletion strains, locus YOR061W, strain CKA2, hits give low values 0.917 | S. cerevisiae deletion strains, locus YOR069W, strain VPS5, hits give low values 0.98 | S. cerevisiae deletion strains, locus YOR070C, strain gyp1, hits give low values 1.02 | S. cerevisiae deletion strains, locus YOR080W, strain dia2, hits give low values 1 | S. cerevisiae deletion strains, locus YOR083W, strain WHI5, hits give low values 0.996 | S. cerevisiae deletion strains, locus YOR106W, strain vam3, hits give low values 0.983 | S. cerevisiae deletion strains, locus YOR136W, strain idh2, hits give low values 0.993 | S. cerevisiae deletion strains, locus YOR144C, strain elg1, hits give low values 1.01 | S. cerevisiae deletion strains, locus YOR184W, strain ser1, hits give low values 0.958 | S. cerevisiae deletion strains, locus YOR265W, strain rbl2, hits give low values 0.999 | S. cerevisiae deletion strains, locus YOR270C, strain vph1, hits give low values 1.02 | S. cerevisiae deletion strains, locus YOR290C, strain snf2, hits give low values 0.982 | S. cerevisiae deletion strains, locus YOR316C, strain cot1, hits give low values 0.989 | S. cerevisiae deletion strains, locus YPL051W, strain arl3, hits give low values 0.968 | S. cerevisiae deletion strains, locus YPL078C, strain atp4, hits give low values 1.03 | S. cerevisiae deletion strains, locus YPL106C, strain sse1, hits give low values 1 | S. cerevisiae deletion strains, locus YPL240C, strain hsp82, hits give low values 1.01 | S. cerevisiae deletion strains, locus YPR119W, strain clb2, hits give low values 1.01 | S. cerevisiae deletion strains, locus YPR141C, strain kar3, hits give low values 0.98 | S. cerevisiae deletion strains, locus YPR163C, strain tif3, hits give low values 0.997 | S. cerevisiae deletion strains, locus YPR167C, strain met16, hits give low values 0.99 | S. cerevisiae deletion strains, strain wtn01, hits give low values 0.969 | S. cerevisiae strains, strain wild type, hits give low values 0.904
